# Results filed as inconclusive are left out. Entries that show only a call come without a potency. The source made the active and inactive calls. Calls come from the whole dose curve; as a rule, active = well fitted inhibition curve with a large enough effect; inconclusive = small, poorly fitted or top-dose-only effect; inactive = no such curve, though single readings can be large or run the other way.
# Target: Cytochrome P450 3A7 (Homo sapiens) (UniProt P24462)
# Experiment: Cytochrome P450 family 3 subfamily A member 7 (CYP3A7) small molecule antagonists: luciferase biochemical qHTS assay (AID 1963596); note: nearly all actives have a fitted effect of over 40% in size
# Conditions: P450-Glo CYP3A7 enzyme luminescence, 1 h; series mostly up to 57.4 µM
# Excerpt: National Center for Advancing Translational Sciences [NCATS] Assay Overview: Cytochrome P450 (CYP) enzymes are membrane-bound hemeproteins that play a key role in metabolism of drugs and xenobiotics. The CYP3A subfamily is the most abundant, representing 30% of the total adult hepatic CYP content, whereas CYP3A7 is found predominantly in human fetal liver and accounts up to 50% of the total fetal hepatic CYP content. Testing the effect of chemicals on CYP isozymes is useful to minimize the adverse drug reactions and toxicities in the drug development process. Chemicals were tested for their effect on CYP enzyme activities by using P450-Glo (TM) screening systems (Promega Corporation, Madison, WI). These systems provide a luminescent method containing proluciferin substrates and are converted to luciferin products by CYP isozymes. The luciferin products formed are detected with a luciferin detection reagent, and the amount of light produced is proportional to CYP activity. P450-Glo (TM) CYP3A7 screening system (Catalog. No. V8812) was used to detect the compounds that interfere with CYP3A7 activity. The positive control compound used for CYP3A7 assay is ketoconazole (Sigma-Aldrich, St. Louis, MO).
# Assay Protocol Summary: Two ul of enzyme-substrate mix was dispensed into medium binding white/solid 1536-well plates (Greiner Bio-One North America Inc., Monroe, NC) using a Flying Reagent Dispenser (FRD, Aurora Discovery, San Diego, CA). Compounds dissolved in DMSO, and positive control (ketoconazole) were transferred to the assay plates at 23 nl using a Pintool station (Wako, San Diego, CA). The assay plates were incubated at room temperature for 10 min. Then 2 ul of NADPH regeneration solution was added to each well of the assay plates using an FRD and incubated at room temperature for 1 h. The reaction was stopped by adding 4 ul of detection reagent using an FRD and after 20 min incubation at room temperature the luminescence signal was measured using a ViewLux plate reader (Perkin Elmer, Shelton, CT). Data were expressed as relative luminescence units.
# Sequence of Cytochrome P450 3A7 (Homo sapiens) (P24462 whole entry, looked up): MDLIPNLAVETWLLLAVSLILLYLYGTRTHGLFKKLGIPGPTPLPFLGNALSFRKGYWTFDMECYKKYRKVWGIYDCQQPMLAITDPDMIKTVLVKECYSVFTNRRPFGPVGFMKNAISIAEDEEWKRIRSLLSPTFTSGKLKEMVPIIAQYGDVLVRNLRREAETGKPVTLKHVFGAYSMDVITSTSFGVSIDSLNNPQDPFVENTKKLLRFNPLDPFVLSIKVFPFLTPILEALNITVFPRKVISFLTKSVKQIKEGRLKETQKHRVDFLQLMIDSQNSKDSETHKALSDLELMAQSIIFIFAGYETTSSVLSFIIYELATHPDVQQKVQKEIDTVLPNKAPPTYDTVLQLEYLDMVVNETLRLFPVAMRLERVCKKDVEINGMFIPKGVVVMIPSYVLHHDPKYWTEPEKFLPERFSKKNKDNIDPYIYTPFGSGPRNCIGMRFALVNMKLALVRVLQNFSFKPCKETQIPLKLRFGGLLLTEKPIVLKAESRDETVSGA
row,Compound,Potency
1,CNC(C)Cc1ccccc1OC (stereo not given),inactive
2,ClCc1cccc(Cl)c1,inactive
3,CCCN1CCC[C@@H]2Cc3[nH]ncc3C[C@H]21,inactive
4,CN1CC[C@]23c4c5ccc(O)c4O[C@H]2[C@@H](O)CC[C@H]3[C@H]1C5,inactive
5,O=C(O)C(Cl)Cl,inactive
6,CC(C)(C)NC[C@H](O)c1ccc(O)cc1Cl,inactive
7,CC(C)N(CCNC(=O)CN1CCCC1=O)C(C)C,inactive
8,C[C@H](NC(=O)Cc1cc(F)cc(F)c1)C(=O)N[C@@H]1N=C(c2ccccc2)c2ccccc2N(C)C1=O,inactive
9,CNC(C)[C@@H](O)c1ccc(O)cc1 (stereo not given in full),inactive
10,CNC(=O)NC(O)C(Cl)(Cl)Cl (stereo not given),inactive
11,COC1CC(=C(c2cccs2)c2cccs2)C[N+](C)(C)C1 (stereo not given),inactive
12,CNC(C)(C)Cc1ccccc1,inactive
13,NC(=O)CN1CCCC1=O,inactive
14,CC(C)C(Br)C(=O)NC(N)=O (stereo not given),inactive
15,C[N+](C)(C)CCOC(=O)C(O)(c1ccccc1)c1ccccc1,inactive
16,COC(=O)c1ccccc1C(=O)OC,inactive
17,CC(=O)NCCCOc1ccc(C(=O)N2CCC(N3C(=O)CCc4ccccc43)CC2)cc1,inactive
18,CC1=C(C(=O)O)N2C(=O)[C@@H](N)[C@H]2SC1,inactive
19,CCN1CCN(C(c2ccc(Cl)cc2)c2ccc(Cl)cc2)CC1,inactive
20,OCCOc1ccccc1,inactive

row,Compound,Potency
1,CC(Cc1ccccc1)NCCCCl (stereo not given),inactive
2,NC1=NC(=O)C(c2ccccc2)O1 (stereo not given),inactive
3,[N-]=[N+]=CC(=O)OC[C@H](N)C(=O)O,inactive
4,O=C(O)Cc1ccccc1,inactive
5,CC[N+]1(CC)CCC(OC(=O)C(O)(c2ccccc2)c2ccccc2)C1 (stereo not given),inactive
6,Oc1ccccc1-c1ccccc1,inactive
7,CCCC[N+]1(C)[C@@H]2CC(OC(=O)[C@H](CO)c3ccccc3)C[C@H]1[C@@H]1O[C@@H]12 (stereo not given in full),inactive
8,CN1C(=O)C(Cc2ccc3ccccc3c2)N=C(c2ccc(O)cc2)c2cc(Cl)ccc21 (stereo not given),inactive
9,CC(C)NCC(O)c1ccccc1Cl (stereo not given),inactive
10,Cn1c(CCCC(=O)O)nc2cc(N(CCCl)CCCl)ccc21,inactive
11,Cc1cc(C(=O)CN2CCCC2)c(C)n1-c1ccc(F)cc1,inactive
12,CC(C)(C)NCC(O)c1cc(Cl)c(N)c(C(F)(F)F)c1 (stereo not given),inactive
13,CCN(CC)C(=O)c1ccc(C2=CC3(CCNCC3)Oc3cccc(O)c32)cc1,inactive
14,CC(C)(N)Cc1ccccc1,inactive
15,CC(C)(C)NCC(O)c1ccccc1Cl (stereo not given),inactive
16,C[C@]12CC[C@H]3[C@@H](CC=C4C[C@@H](O)CC[C@@]43C)[C@@H]1CC[C@@H]2O,inactive
17,CCN[C@H](C)Cc1cccc(C(F)(F)F)c1,inactive
18,O=C1CN=C(c2cccc(Br)c2)c2oc3ccccc3c2N1,inactive
19,c1ccc(N2CCNCC2)cc1,inactive
20,O=C(O)CCCCCCNC1c2ccccc2CCc2ccccc21,inactive

# From PubChem BioAssay (NCATS)
